Source: the supplement of paper PMC6555819

How the values were obtained:
Experiment in all cases: PBM binding z-score (relative to random genomic background probes); higher = stronger binding; sequences stand for … in GC…GCGATTGACAGCGTAGAATGAAGG
[1] = system: FXR:RXRa (NR concentration 270 nM, RXRa partner concentration 90 nM)
Summary of the method: (§1)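 Binding z-scores take random background probes as their reference. They come from custom Agilent 4×180K protein-binding microarrays incubated 1 h with ligand-free nuclear receptor dimers, with antibodies against each partner (one per run) detecting binding. Scanned fluorescence was regression-normalized.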

[2] = system: LXRa:RXRa (NR concentration 270 nM, RXRa partner concentration 90 nM)
Summary of the method: as §1

[3] = system: LXRa homodimer (NR concentration 270 nM)
Summary of the method: as §1

[4] = system: LXRb:RXRa (NR concentration 270 nM, RXRa partner concentration 90 nM)
Summary of the method: as §1

[5] = system: LXRb homodimer (NR concentration 270 nM)
Summary of the method: as §1

[6] = system: PPARa:RXRa (NR concentration 270 nM, RXRa partner concentration 90 nM)
Summary of the method: as §1

[7] = system: PPARg:RXRa (NR concentration 180 nM, RXRa partner concentration 90 nM)
Summary of the method: as §1

[8] = system: PPARg:RXRa 270nM:90nM, anti-RXR (NR concentration 270 nM, RXRa partner concentration 90 nM)
Summary of the method: as §1

[9] = system: PPARg:RXRa 30nM:10nM, anti-RXR (NR concentration 30 nM, RXRa partner concentration 10 nM)
Summary of the method: as §1

[10] = system: PPARg:RXRa 90nM:30nM, anti-RXR (NR concentration 90 nM, RXRa partner concentration 30 nM)
Summary of the method: as §1

| Sequence | PBM binding z-score [1] | PBM binding z-score [2] | PBM binding z-score [3] | PBM binding z-score [4] | PBM binding z-score [5] | PBM binding z-score [6] | PBM binding z-score [7] | PBM binding z-score [8] | PBM binding z-score [9] | PBM binding z-score [10] |
| --- | --- | --- | --- | --- | --- | --- | --- | --- | --- | --- |
| GCTAGTTGGTCAGTAAAAGGACACACACCGGTCG | -0.0634 | -0.0918 | 0.213 | -0.44 | -0.0401 | -0.104 | 0.654 | 0.282 | -0.0614 | -0.0124 |
| ATCTCTAGGTAACCAAGTTCAGTAAATGCCGAAC | 0.686 | 1.04 | 1.15 | 1.1 | 0.894 | 1.29 | 0.842 | 1.1 | 0.556 | 0.989 |
| CAAACTACGTCAAAGGTCAAAGTCGAGCCAACCA | 5.96 | 6.21 | 4.83 | 5.68 | 2.75 | 6.18 | 8.64 | 7.97 | 6.79 | 8.59 |
| TCATATTGGTAAAGGTGAAAGTCGAACGATATGA | 0.751 | 1.1 | -0.299 | 1.19 | 0.0352 | 2.58 | 1.89 | 3.8 | 3.95 | 3.9 |
| GCTAGTTGGTCAGTAAAAGGTTACACACCGGTCG | 0.754 | 1.32 | 0.582 | 1.27 | -0.0752 | 1.85 | 0.972 | 2.31 | 0.546 | 1.46 |
| GGAACGAAGGCATTCGAGTTGATAGCATGGCGAT | -0.551 | -0.66 | -0.692 | -1.09 | -1.23 | -1.8 | 0.416 | -0.825 | -0.794 | -0.901 |
| ATCTCTAGCTAACAAGTTCAGTGAAAGAGAGGAC | 0.604 | 0.71 | 0.538 | 0.504 | 0.838 | 0.381 | 0.2 | -0.0606 | 0.335 | 0.17 |
| TCTTGTAGATCAAAAGAGGTTAAGAAAGTGCGCT | 0.748 | 3.35 | -0.0772 | 1.66 | -0.239 | 1.89 | -0.0297 | 1.59 | 2.62 | 2.16 |
| ACTATTAGATGAGACGAGGGCAACCGATAGGTTG | 0.455 | 0.107 | 0.389 | 0.0232 | 0.456 | 0.35 | 1.04 | 0.132 | 0.496 | 0.603 |
| CGTCCACGGTCAGAGAGGTCAGTGAATGCCGAGT | 2.16 | 1.89 | 1.45 | 1.77 | -0.73 | 2.33 | 0.382 | 0.996 | -0.638 | 0.247 |
| CCGAGTAGGTTATGGGGCATTAAGGCAACGGTGA | 0.273 | 0.355 | 0.112 | 0.489 | 0.086 | 1.94 | 3.57 | 4.37 | 2.35 | 3.99 |
| TCATATGGGTAAAAGGTGAAAGTCGGTGTGGTAA | 1.33 | 1.38 | -0.164 | 1.62 | -0.571 | 4.91 | 8.23 | 7.44 | 7.67 | 8.21 |
| TCTGCTAGGTGAACGATGGTCAGCTAATCTGCTA | -0.414 | -0.432 | -0.946 | -0.499 | -1.35 | 0.449 | 0.238 | 0.769 | 1.17 | 0.916 |
| ATATGTAGGTTATCGGTTCATTCAGTTTGCGCAT | 1.28 | 1.84 | 1.33 | 1.71 | 1.17 | 3.91 | 5.47 | 5.22 | 2.65 | 4.65 |
| ACTAGTTTGTCAGCTGAGGTCACACACAATTCGG | 3.55 | 3.38 | 2.38 | 3.67 | 1.33 | 3.71 | 1.49 | 2.21 | 0.672 | 1.86 |
| TCTAGCAGGCCAGATGGTCACTCAAGAGGTACGG | -1.05 | -0.551 | -0.782 | -1.05 | -1.42 | -0.0486 | 0.594 | 0.971 | 1.81 | 1.28 |
| ATATGTAGGTTAGCTGTGGTCATTCAGACTAGGC | 0.89 | 1.93 | 0.212 | 0.643 | 0.0822 | 2.29 | 3.3 | 2.79 | 0.838 | 1.89 |
| ACTTACGGGTCCACGAGGTTATAGCACGCGTATA | 0.87 | 0.822 | 0.478 | 1.39 | 0.189 | 1.6 | 1.01 | 0.696 | 0.165 | 0.469 |
| ATCGAAAGGTTGTGAGGTGAGTATACAGAAAGGC | 0.714 | 0.605 | -0.189 | 0.771 | 0.139 | 1.68 | 0.892 | 0.732 | 0.508 | 0.523 |
| ATCCAAAGGTCGAAGGTGAGTATACCCACCCGAA | 5.05 | 4.12 | 0.34 | 3.2 | 0.577 | 4.95 | 5.19 | 5.37 | 2.53 | 4.33 |
| GACACAGGGTCAAGGCCAGAGTACGCGTATTGAT | 6.96 | 4.02 | -0.483 | 3.38 | -0.662 | 5.47 | 5.53 | 5.57 | 1.65 | 4.01 |
| CCTAGCAGACCAGGGTCACTCAAGCATTTCGCTT | 2.1 | 1.88 | -0.131 | 2.25 | -0.581 | 3.23 | 0.556 | 1.21 | -0.525 | 0.444 |
| ACGATTAGTTGACTTAGGGCAACCGATACGACGC | -0.0158 | -0.0959 | 0.339 | 0.0402 | -0.172 | -0.0149 | 0.855 | -0.28 | 0.0988 | -0.124 |
| TCATATAGGTAAAAGGTGAAAGTGGGTGTGGTAA | 2.2 | 2.19 | 0.716 | 2.45 | 0.97 | 5.49 | 9.05 | 8.74 | 8.47 | 9.1 |
